HTR5A ag ctr: HTR5A agonists in luminescence cell assay, primary screen, counter-screen for OPRM1-OPRD1 heterodimer agonist project, full-deck HTS; 5-hydroxytryptamine receptor 5A (Homo sapiens), P47898; cell-based; activation, % at 9.3 µM; actives 0.61% (n = 340,000); in the data active = activation mostly above about 9.5%, no sharp cut-off; inactive = mostly below about 7.6%;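 note: 0% = cells with vehicle only and 100% = reference agonist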
MOR-DOR ag: agonists of OPRM1-OPRD1 heterodimerization, primary screen, cell-based, luminescence. Mu-type opioid receptor (Homo sapiens) + Delta-type opioid receptor (Homo sapiens), …. cells. activation, % at 9.3 µM. actives 0.3% (n = 340,000). AID 504326, 2011; in the data active = activation above about 18%;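 note: 0% = vehicle-treated cells and 100% = reference agonist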
Target sequence (P35372 whole entry, looked up): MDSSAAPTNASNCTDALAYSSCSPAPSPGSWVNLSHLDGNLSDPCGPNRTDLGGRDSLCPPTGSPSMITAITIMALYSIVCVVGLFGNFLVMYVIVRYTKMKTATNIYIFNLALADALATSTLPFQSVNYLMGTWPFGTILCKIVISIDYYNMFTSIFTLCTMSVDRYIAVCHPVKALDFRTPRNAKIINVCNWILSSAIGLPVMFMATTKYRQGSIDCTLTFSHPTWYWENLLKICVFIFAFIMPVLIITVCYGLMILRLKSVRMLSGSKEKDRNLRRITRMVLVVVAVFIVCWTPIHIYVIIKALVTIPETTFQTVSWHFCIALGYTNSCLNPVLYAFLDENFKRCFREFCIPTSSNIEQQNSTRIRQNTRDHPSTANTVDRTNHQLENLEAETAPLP
Target sequence (P41143 whole entry, looked up): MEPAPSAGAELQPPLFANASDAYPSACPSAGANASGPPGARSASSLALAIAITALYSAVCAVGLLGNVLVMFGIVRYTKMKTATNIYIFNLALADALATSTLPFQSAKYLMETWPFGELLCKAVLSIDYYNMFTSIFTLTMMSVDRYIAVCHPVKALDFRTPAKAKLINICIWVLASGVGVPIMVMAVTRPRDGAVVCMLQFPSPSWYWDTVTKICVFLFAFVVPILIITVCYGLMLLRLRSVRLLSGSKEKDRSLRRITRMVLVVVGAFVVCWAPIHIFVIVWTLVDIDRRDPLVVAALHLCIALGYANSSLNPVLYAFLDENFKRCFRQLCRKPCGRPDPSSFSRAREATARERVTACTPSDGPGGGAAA
MOR-DOR inv ag: inverse agonists of MOR-DOR heterodimerization, primary screen, cell-based, luminescence; inhibition, % at 9.3 µM; AID 504357, 2011; cell-based MOR-DOR heterodimer luminescence, inverse agonism; Mu-type opioid receptor (Homo sapiens) + Delta-type opioid receptor (Homo sapiens), …; actives 0.21% (n = 340,000); in the data active = inhibition above about 22%, passing the limit was not always enough;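 note: 0% = cells with DMSO and 100% = wells without cells with DMSO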
HTR5A inv ag: HTR5A inverse agonists in luminescence cell assay, primary screen, counter-screen for OPRM1-OPRD1 heterodimer inverse agonist project, full-deck HTS; HTR5A cell line, inverse agonism; actives 0.083% (n = 340,000); inhibition, % at 9.3 µM; 5-hydroxytryptamine receptor 5A (Homo sapiens), P47898; in the data active = inhibition mostly above about 23%, no sharp cut-off; inactive = mostly below about 18%;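 note: 0% = cells with DMSO and 100% = no-cell wells with DMSO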
* marks the source's active call; other numbers are inactive results. This is a sample that favours compounds with a hit; in the whole collection about 1.1% have one here.

SMILES | HTR5A ag ctr | MOR-DOR ag | MOR-DOR inv ag | HTR5A inv ag
O=C(NCCc1ccncc1)Nc1ccc(Cl)c(Cl)c1 | 0 | 2 | -12 | 36
COCCSc1ccccc1C(=O)N1CCc2ccccc21 | 0 | -3 | 12 | -1
N#CC(C#N)=C1C=CC=CN1/C(=C\c1ccco1)C(=O)c1ccccc1 | -4 | -7 | 36* | -8
CC(C)(C)c1ccc(/C=C/C(=O)Nc2ccncc2)cc1 | 13* | 10 | -49 | -25
CCCNc1c(NS(=O)(=O)c2ccc(OC)c(OC)c2)c(=O)oc2ccccc12 | -1 | -2 | 11 | 4
CCOC(=O)C1=CC[C@@H](c2ccccc2Cl)N(S(=O)(=O)c2ccc(C)cc2)[C@H]1C(=O)OCC | 0 | -2 | 10 | -12
O=C(CSc1nnc(-c2ccc(Cl)cc2)n1-c1ccc(Cl)cc1)N/N=C/c1ccco1 | 1 | 7 | -33 | -5
C=CCn1c(SCC(=O)Nc2ccc(C(=O)OC(C)C)cc2)nnc1-c1cccs1 | 9.0* | 3 | -19 | -18
COc1cc2c(cc1OC)C1(CCCC1)CNC2c1cccc([N+](=O)[O-])c1 (stereo not given) | -13 | -7 | 35* | 38*
CCOC(=O)c1cc(CNC(=O)c2c(C)oc3c2CCCC3)c(C)o1 | 11* | 1 | -6 | -3
COc1ccc(NC(=O)CN2CCN(C(=O)N3CCOCC3)CC2)cc1 | 1 | 2 | -16 | -2
CCOc1ccc(NC(=O)C(C)Oc2ccc(C#N)cc2)cc1S(=O)(=O)N1CCCC1 (stereo not given) | 1 | -1 | 5 | -2
Cc1cccc2c1NC(=O)C2=O | -2 | -8 | 41* | 6
Cc1cccc(-c2cc(C(=O)Nc3ccncc3)c3ccccc3n2)c1 | 12* | 21* | -118 | -43
Cc1ccc(S(=O)(=O)NC(C)C(=O)N2CCOCCOCCOCCOCC2)cc1 (stereo not given) | 9 | -1 | 7 | -24
COc1cc2[nH]c3c(=O)n4c(nc3c2cc1OC)SCCC4 | 9.9* | 0 | 1 | -25
C/C(CC(=O)NC12CC3CC(CC(C3)C1)C2)=N\NC(=O)c1ccc(F)cc1 | -2 | -1 | 6 | 7
Cn1cc(CN2CCC(n3nccc3NC(=O)CCc3ccccc3)CC2)cn1 | 10* | -1 | 7 | -13
COc1ccc(S(=O)(=O)N2CCCCC2)cc1NS(=O)(=O)c1ccc(CNC(C)=O)cc1 | 3 | 0 | 1 | -10
Cn1c2ccccc2c(=O)c2ccc(NCCc3cccs3)cc21 | 14* | 6 | -35 | -19
CCOc1ccc(C(=O)CCC(=O)N2CCN(c3ncccn3)CC2)cc1 | 0 | -3 | 14 | 0
COc1ccc2[nH]c3c(c2c1)CCN1C(=O)N([C@@H](C)C(=O)NC2CCN(Cc4ccccc4)CC2)C(=O)[C@]31C | -3 | -2 | 9 | 13
CS(=O)(=O)c1ccc(C(=O)OCc2nnc(-c3ccc(Cl)cc3)o2)cc1[N+](=O)[O-] | 10* | 3 | -16 | -29
COc1ccc(NC(=O)N2CCCC(c3nc(-c4ccc(C(C)C)cc4)no3)C2)cc1 (stereo not given) | 12* | 7 | -38 | -39
O=C(Nc1ccccc1)C1C2/C=C\CCCCC21 (stereo not given) | -3 | 4 | -26 | -45
SMILES | HTR5A ag ctr | MOR-DOR ag | MOR-DOR inv ag | HTR5A inv ag
Cc1ccc(-n2c(=O)c3ccc(C(=O)NCc4ccco4)cc3n(Cc3ccccc3C#N)c2=O)cc1 | -10 | -7 | 35* | 37*
COc1ccc(S(=O)(=O)Nc2ccccc2C(=O)N2CCCC2)cc1OC | 7 | 0 | 1 | -21
Cc1ccc2oc(C(=O)Nc3nonc3C)c(C)c2c1 | 11* | 4 | -21 | -1
CC(=O)C(Cl)C(=O)Nc1ccccc1 (stereo not given) | -5 | -15 | 74* | -1
Cc1ccc(S(=O)(=O)N(C)c2ccc(OCC(=O)Nc3ccc(C(=O)N(C)C)cc3)cc2)cc1C | 8 | -1 | 4 | -19
O=c1cc2oc3cc(O)c(O)cc3c(-c3ccccc3[N+](=O)[O-])c-2cc1O | -11 | -9 | 50* | 44*
COc1ccc(-n2nc(C(=O)NCC(=O)N3CCC(C(N)=O)CC3)c3ccccc3c2=O)cc1 | 4 | -2 | 13 | -11
CCCCn1c(=N)n(CC(O)COc2ccccc2)c2ccccc21 (stereo not given) | 1 | 1 | -3 | -30
COc1ccc(C2CC(c3ccccc3)=NN2C(=O)COC(=O)c2cccc(N)c2)cc1 (stereo not given) | -3 | 5 | -21 | 10
CCOc1ccc(-n2nnnc2SCC(=O)c2ccccc2)cc1 | 13* | 1 | -6 | 9
CCOC(=O)C1CCCN(CCC(=O)Nc2cc(C)cc(C)c2)C1 (stereo not given) | 10* | -3 | 13 | -25

Screening results: PubChem BioAssay, The Scripps Research Institute Molecular Screening Center
